Measurements reported in ChEMBL document CHEMBL1157539, “Thousands of chemical starting points for antimalarial lead identification” (Nature, 2010).

The molecules below were run on HepG2 (assay: GSK_TCMDC: Percent inhibition of human HepG2 cell line. Test compounds present at 10uM.).
Format: functional

Row | SMILES | Inhibition
1 | CS(=O)(=O)c1ccc(CNCc2ccc(-c3cccc(-c4nc5cc(C(F)(F)F)ccc5[nH]4)c3)cc2)cc1.O=C(O)C(F)(F)F | 54%
2 | Cc1cccc2nc(-c3ccc(-c4ccc(CN5CCN(c6ccc(C#N)cn6)CC5)cc4)s3)[nH]c12.O=C(O)C(F)(F)F | 10%
3 | Cc1ccc(NC(=O)Nc2ccc(Br)cc2)cc1OCCN(C)C | 13%
4 | NC(=O)C1CCN(Cc2ccc(-c3cccc(-c4nc5cc(F)ccc5[nH]4)c3)cc2)CC1.O=C(O)C(F)(F)F | 10%
5 | O=C(/C=C/c1ccc(Cl)c(Cl)c1)N1CCC(NCc2ccc3[nH]ccc3c2)CC1 | 44%
